{"source": "PubChem BioAssay (EPA / NIEHS)", "note": "Records with an inconclusive call do not appear. The source made the active and inactive calls. The calls were made as follows: active = hit-call score of the fitted dose curve at least 0.9, where 1 is the maximum; inconclusive = response in the unintended direction; inactive = score below 0.9.", "data": [{"read-out": "Glyceraldehyde-3-phosphate dehydrogenase (Homo sapiens) (UniProt P04406)", "assay": "CLD_GAPDH_48hr: CellzDirect (CLD) Gene Expression Assay for Baseline Control (Glyceraldehyde 3-phosphate dehydrogenase) at 48 hours (AID 2283706);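 also: active means higher GAPDH mRNA than DMSO vehicle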", "description": "CLD_48hr is a cell-based, multiplexed-readout assay that uses hepatocyte, a human liver primary cell, with measurements taken at 48 hours after chemical dosing in a 96-well plate.CLD_GAPDH_48hr is one of 16 assay component(s) measured or calculated from the CLD_48hr assay. It is designed to make measurements of mRNA induction, a form of inducible reporter, as detected with chemiluminescence signals by Quantitative Nuclease Protection Assay (qNPA) technology.Data from the assay component CLD_GAPDH_48hr was analyzed at the endpoint, CLD_GAPDH_48hr, in the positive analysis fitting direction relative to DMSO as the negative control and baseline of activity. Using a type of inducible reporter, gain-of-signal activity can be used to understand changes in the reporter gene as they relate to the gene GAPDH. Furthermore, this assay endpoint can be referred to as a secondary readout, because this assay has produced multiple assay endpoints where this one serves a background control function. To generalize the intended target to other relatable targets, this assay endpoint is annotated to the background measurement intended target family, where subfamily is baseline control.\nHuman hepatocyte cultures were treated daily for two consecutive days with fresh dosing solutions containing appropriate concentrations of the 320 ToxCast chemicals (chemical identities were blinded to CellzDirect and other ToxCast collaborators), vehicle control (0.2% DMSO), and positive control inducers as summarized in Table 1. Due to the large number of treatment groups and chemicals examined, the ToxCast chemicals were divided into two groups (spanning two independent cultures of hepatocytes from separate donor preparations (Hu778: ToxCast plates 1 and 2; Hu776: ToxCast plates 3 and 4). Each preparation of human hepatocyte cultures was treated with respective vehicle control, medium only control, set of six positive controls/reference chemicals for the five hepatic receptor pathways, and a subset of eight of the ToxCast chemicals (indoxacarb, pyrithiobac-sodium, norflurazon, cyhalofop-butyl, methomyl, thiram, acetochlor, and propiconazole). These replicate data, coupled with internal replicates designed within the blinded ToxCast chemical library, provided additional data to evaluate interindividual differences between hepatocyte preparations and their potential impact on chemical profiles.Cell morphology and integrity were evaluated using phase-contrast microscopy as an indicator of hepatocyte cell health (Tyson & Green, 1987). Cultures for each treatment group (i.e., media, vehicle [0.2% DMSO], positive control inducers [multiple concentrations], and the ToxCast chemicals [multiple concentrations]) were observed and cell morphology was assessed relative to vehicle control cultures at each harvest time point (0, 6, 24, or 48 h). […] Images were evaluated at the conclusion of the study to assess changes in cell integrity and account for the effects of chemical exposure on uncharacteristic changes in concentration-dependent gene expression profiles. The results from these determinations of apparent cytotoxicity were annotated (yes/no) alongside the corresponding qNPA data for reference.At the conclusion of each treatment period, hepatocyte cultures (96-well) were washed with 1 volume of HBSS, lysed by addition of 25 ul ArrayPlate lysis buffer (HTG, Tucson, AZ), and 70 ul/well of Denaturation Oil, denatured by incubation at 95C for 10 min, and frozen at approximately -70C until analysis by nuclease protection assay (qNPA) (Roberts et al., 2007). For qNPA analysis, cell lysates were thawed at 50C for approximately 30 min, qNPA probes were added, and samples were incubated at 95C for 10 min to begin the detection process by denaturing the target RNA, dissociating the duplexes and secondary structure hybridization. At the conclusion of the hybridization period, S1 nuclease reagent was added to each sample to digest all nonprotected nucleotides at 50C for 60-90 min. […]", "values": [{"smiles": "S=C(S)NCCNC(=S)S.[Mn+2].[S-]C([S-])=NCCN=C([S-])[S-].[Zn+2]", "outcome": "inactive"}, {"smiles": "COC(=O)c1ccccc1C(=O)O", "outcome": "inactive"}, {"smiles": "CCC(C)OC(=O)N1CCCCC1CCO", "note": "(stereo not drawn)", "outcome": "inactive"}, {"smiles": "CCCCCOC(=O)COc1cc(N2C(=O)C3=C(CCCC3)C2=O)c(F)cc1Cl", "outcome": "inactive"}, {"smiles": "S=C([S-])NCCNC(=S)[S-].[Mn+2]", "outcome": "inactive"}, {"smiles": "COC(=O)c1cccc(C)c1S(=O)(=O)NC(=O)Nc1nc(OCC(F)(F)F)nc(N(C)C)n1", "outcome": "inactive"}, {"smiles": "CCOC(=O)[C@H](C)Oc1ccc(Oc2nc3ccc(Cl)cc3o2)cc1", "outcome": "inactive"}, {"smiles": "COC(=O)c1c(Cl)nn(C)c1S(=O)(=O)NC(=O)Nc1nc(OC)cc(OC)n1", "outcome": "inactive"}, {"smiles": "CCNc1nc(N)nc(Cl)n1", "outcome": "inactive"}, {"smiles": "CCCOC(=O)NCCCN(C)C", "outcome": "inactive"}, {"smiles": "CC1(C)C(C=C(Cl)Cl)C1C(=O)OCc1cccc(Oc2ccccc2)c1", "note": "(stereo not drawn)", "outcome": "inactive"}, {"smiles": "CCOC(=O)COc1cc(-n2ncc(C(F)(F)F)c(C)c2=O)c(F)cc1Cl", "outcome": "inactive"}, {"smiles": "Oc1ccc(C(c2ccc(O)cc2)C(Cl)(Cl)Cl)cc1", "outcome": "inactive"}, {"smiles": "CCCCCCC(C)OC(=O)COc1nc(F)c(Cl)c(N)c1Cl", "note": "(stereo not drawn)", "outcome": "inactive"}, {"smiles": "COC(=O)c1ccc(I)cc1S(=O)(=O)NC(=O)Nc1nc(C)nc(OC)n1", "outcome": "inactive"}, {"smiles": "C#CCOC(=O)[C@@H](C)Oc1ccc(Oc2ncc(Cl)cc2F)cc1", "outcome": "inactive"}, {"smiles": "COCCO", "outcome": "inactive"}, {"smiles": "Cc1nn(C)c(Oc2ccccc2)c1C=NOCc1ccc(C(=O)OC(C)(C)C)cc1", "outcome": "inactive"}, {"smiles": "CC(C)(c1ccc(O)cc1)c1ccc(O)cc1", "outcome": "inactive"}, {"smiles": "COc1nc(C)nc(NC(=O)NS(=O)(=O)c2ccccc2OCCCl)n1", "outcome": "inactive"}, {"smiles": "CCSC(=O)N(CC(C)C)CC(C)C", "outcome": "inactive"}, {"smiles": "CCCN(CCC)C(=O)SCC", "outcome": "inactive"}, {"smiles": "C=CCOC(Cn1ccnc1)c1ccc(Cl)cc1Cl", "note": "(stereo not drawn)", "outcome": "inactive"}, {"smiles": "CCC(O)=C1C(=O)CC(C(=O)O)CC1=O", "note": "(stereo not drawn)", "outcome": "inactive"}, {"smiles": "N#CSCSc1nc2ccccc2s1", "outcome": "inactive"}, {"smiles": "CCOC(=O)C(C)Oc1ccc(Oc2nc3ccc(Cl)cc3o2)cc1", "note": "(stereo not drawn)", "outcome": "inactive"}, {"smiles": "COC(=O)c1ccc(CNS(C)(=O)=O)cc1S(=O)(=O)NC(=O)Nc1nc(OC)cc(OC)n1", "outcome": "inactive"}, {"smiles": "CCN(CC)C(=O)c1cccc(C)c1", "outcome": "inactive"}, {"smiles": "O=C(O)C1(C(=O)Nc2ccc(Cl)cc2Cl)CC1", "outcome": "inactive"}, {"smiles": "CCCCC(CC)COC(=O)c1ccccc1C(=O)O", "note": "(stereo not drawn)", "outcome": "inactive"}, {"smiles": "OB(O)O", "outcome": "inactive"}, {"smiles": "CCCOC(=O)c1ccc(C(=O)OCCC)nc1", "outcome": "inactive"}, {"smiles": "CCCCOC(=O)C(C)Oc1ccc(Oc2ccc(C(F)(F)F)cn2)cc1", "note": "(stereo not drawn)", "outcome": "inactive"}]}]}
